For 8 compounds, Potency, activity change, positive = activation and max response results are on record in PubChem BioAssay (Tox21).

The nature of assay [1]: qHTS assay to identify small molecule agonists of the hypoxia (HIF-1) signaling pathway - cell viability counter screen (AID 1224844; calls by dose curve; further: nearly all actives have a fitted effect of over 50% in size). The method in brief:
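In this counter screen, HRE-bla ME-180 cell viability after 17 hrs of compound exposure at 37C was read by CellTiter-Glo luminescence, multiplexed with the beta-lactamase reporter measurement.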
A general note: Quantitative high-throughput screening tests each substance at several concentrations.

Assay [2] is described as follows: qHTS assay to identify small molecule agonists of H2AX (AID 1224845; active means well fitted activation curve with a large enough effect in the signal ratio in the repeat runs, not every such curve was filed as active; the % refers to the signal ratio). The method in brief:
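Wild-type CHO-K1 cells, plated overnight, exposed 3hr at 37C to 15 concentrations (0.76% DMSO final). Lysed, then HTRF anti-pH2AX (S139) cryptate and anti-H2AX-d2 antibodies, 24 hr room temperature; 665/620 nm emission read.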

Assay [3] is described as follows: qHTS assay to identify small molecule agonists of the hypoxia (HIF-1) signaling pathway (AID 1224846; active means well fitted activation curve with a large enough effect in the signal ratio in the repeat runs, not every such curve was filed as active; the % refers to the signal ratio). The method in brief:
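ME-180 HRE-bla reporter cells; compounds in DMSO, 17 h at 37C; read-out beta-lactamase via CCF4-AM FRET.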

The nature of assay [4]: qHTS assay to identify small molecule agonists of H2AX - cell viability counter screen (AID 1224847; calls by dose curve; further: top concentration of the series differs between compounds; nearly all actives have a fitted effect of over 30% in size). The procedure, abridged: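 Counter-screen for viability: CellTiter-Glo ATP luminescence read after 3 h compound treatment (15-point titration, 0.76% DMSO final) of CHO-K1 cells at 37C, with 30 min room-temperature reagent incubation.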
Assay [5] is described as follows: qHTS assay to identify small molecule antagonists of the estrogen related receptor (ERR) signaling pathway from Tox21 library (AID 1224848). Further: nearly all actives have a fitted effect of over 50% in size. Further: potency means the concentration at half of the fitted maximal effect. The method in brief: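 Compounds dissolved in DMSO are pin-transferred onto ERR reporter cells (2,000 per well) that have settled for 6 h at 37 C. Plates then incubate 18 h at 37 C before ONE-Glo luciferase reagent and a luminescence read 30 min later.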

Assay [6] can be described thus: qHTS assay to identify small molecule agonists of the estrogen related receptor (ERR) signaling pathway from Tox21 library (AID 1224849; calls by dose curve; further: nearly all actives have a fitted effect of over 15% in size). As to conditions: ERR reporter cell line, ONE-Glo luciferase, 18 h; at 92.4 µM (top of the series) unless noted. The procedure, abridged: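 Luciferase activity in ERR pathway reporter cells served as the agonist readout; exposure lasted 18 h at 37 C, with ONE-Glo detection after 30 min at room temperature.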

Assay [7] is described as follows: qHTS RealTime-Glo MT Cell Viability Assay in HepG2 cells - 24 hour (AID 1224867). Further: nearly all actives have a fitted effect of over 50% in size. The procedure, abridged:
(§1)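 HepG2 cells (600/well) were dispensed with RealTime-Glo reagents, incubated 5 h at 37 °C, then treated with compounds in DMSO for up to 40 h. Nonlytic NanoLuc luminescence reflecting viable cells was read at each stated time point.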

Assay [8] is described as follows: qHTS RealTime-Glo MT Cell Viability Assay in HEK293 cells - 32 hour (AID 1224868). Further: top concentration of the series differs between compounds; nearly all actives have a fitted effect of over 50% in size. The method in brief:
(§2)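 HEK293 cells seeded with NanoLuc/prosubstrate reagent, rested 5 h at 37 C, then dosed and kept at 37 C up to 40 h. Nonlytic real-time luminescence from viable cells read at 0, 8, 16, 24, 32 and 40 h.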

Assay [9] is described as follows: qHTS RealTime-Glo MT Cell Viability Assay in HepG2 cells - 40 hour (AID 1224870). Further: nearly all actives have a fitted effect of over 50% in size. The method in brief:
(§3)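 HepG2 cells (600/well) mixed with RealTime-Glo MT reagent, settled 5 h at 37 C/5% CO2 before compound addition. Nonlytic NanoLuc luminescence from viable-cell prosubstrate reduction read repeatedly during 40 h treatment at 37 C.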

Assay [10] is described as follows: A CellTox Green Cytotoxicity Assay to monitor cytotoxicity in HEK293 cells - 40 hour (AID 1224871). Further: nearly all actives have a fitted effect of over 45% in size. The method in brief:
(§4)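 Real-time, in one plate: 600 HEK293 cells/well with dead-cell DNA dye, pinned compound after 5 h, 37 C incubation over 40 h; viable cells give no appreciable fluorescence.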

Assay [11] in a line: qHTS RealTime-Glo MT Cell Viability Assay in HEK293 cells - 16 hour (AID 1224872). The method in brief: as §2
Assay [12] can be described thus: qHTS RealTime-Glo MT Cell Viability Assay in HepG2 cells - 8 hour (AID 1224873). Further: nearly all actives have a fitted effect of over 55% in size. The method in brief: as §3
A short description of assay [13]: qHTS RealTime-Glo MT Cell Viability Assay in HEK293 cells - 40 hour (AID 1224874). Further: nearly all actives have a fitted effect of over 50% in size. As to conditions: RealTime-Glo luminescence; max response: hits give low values. The procedure, abridged: (§5)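 Kinetic, non-lysing viability readout. Seed HEK293 (600/well) with reagent, incubate 5 h at 37 C/5% CO2, pin 23 nL compound in DMSO, incubate at 37 C, read luminescence at 0, 8, 16, 24, 32, 40 h.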

Assay [14] is described as follows: A CellTox Green Cytotoxicity Assay to monitor cytotoxicity in HEK293 cells - 24 hour (AID 1224875). Further: nearly all actives have a fitted effect of over 45% in size. The procedure, abridged:
as §4

The nature of assay [15]: A CellTox Green Cytotoxicity Assay to monitor cytotoxicity in HepG2 cells - 16 hour (AID 1224876). Further: nearly all actives have a fitted effect of over 45% in size. The procedure, abridged:
(§6)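 Cytotoxicity was tracked as dead-cell DNA fluorescence in HepG2 cells treated with test compounds at 37 C; each time-point value comes from one kinetic series spanning 0, 8, 16, 24, 32 and 40 h.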

Assay [16] in a line: qHTS RealTime-Glo MT Cell Viability Assay in HepG2 cells - 32 hour (AID 1224877). Further: nearly all actives have a fitted effect of over 55% in size. The method in brief: as §1
Assay [17] in a line: A CellTox Green Cytotoxicity Assay to monitor cytotoxicity in HepG2 cells - 40 hour (AID 1224879). Further: nearly all actives have a fitted effect of over 40% in size. The procedure, abridged: as §6
The nature of assay [18]: qHTS RealTime-Glo MT Cell Viability Assay in HEK293 cells - 0 hour (AID 1224880). Further: top concentration of the series differs between compounds; nearly all actives have a fitted effect of over 45% in size. The procedure, abridged:
as §5

The nature of assay [19]: A CellTox Green Cytotoxicity Assay to monitor cytotoxicity in HEK293 cells - 0 hour (AID 1224869). Further: nearly all actives have a fitted effect of over 50% in size. The method in brief: as §4
Assay [20] is described as follows: A CellTox Green Cytotoxicity Assay to monitor cytotoxicity in HepG2 cells - 24 hour (AID 1224878). Further: nearly all actives have a fitted effect of over 45% in size. The procedure, abridged: as §6

The structures appear in SMILES notation. A number with no mark means an inactive call. Records with an inconclusive call do not appear. Active and inactive are the calls of the source. Unless noted, the call rests on the fitted dose curve; in most records, active means well fitted curve in the direction sought with a large enough effect in the repeat runs; inconclusive means weak or mixed curves; inactive means no such curve, though single readings can be large; an effect the other way counts as inactive or inconclusive.
On the % scale 0 is the no-effect control and ±100 the full control effect.

As for `CCN(CC)Cc1nccn1-c1ccc([N+](=O)[O-])cc1C(=O)c1ccccc1Cl`, the Potency entry in assay [1], in assay [2], in assay [3], in assay [4], in [5] and in [7] was “inactive” in each case. Further, the Potency entry in assay [8], in assay [9], in assay [10], in assay [11], in [12] and in assay [14] was “inactive” each time. In addition, the Potency result in [15], in assay [16], in assay [17] and in assay [18] was “inactive” throughout. Further, the activity change, positive = activation in [6] is -10.7% [at 42.5 µM]. The max response in assay [13] was -11.1%.
As to `Nc1ccc(Cl)cc1C(=O)c1ccccc1F`, the Potency entry in assay [1], in assay [2], in assay [3], in assay [4], in assay [7] and in assay [8] was “inactive” throughout. Besides, the Potency entry in assay [19], in assay [9], in [10], in assay [11], in assay [12] and in assay [14] was “inactive” throughout. Also, in assay [18], the Potency result was “inactive”. Besides, in assay [6], the activity change, positive = activation was 7.6% [at 42.5 µM]. Besides, the max response in [13] was -9.35%.
In the case of `CCN(CC)CCN1C(=O)CN=C(c2ccccc2F)c2cc(Cl)ccc21`, the Potency entry in [1], in assay [2], in [3], in [4], in [8] and in [19] was “inactive” in each case. Also, the Potency entry in assay [9], in assay [10], in [11], in [12], in assay [14] and in assay [15] was “inactive” each time. For the same compound, the Potency result in assay [17] and in assay [18] was “inactive” in each case. Moreover, the activity change, positive = activation in assay [6] was -10.4% [at 42.5 µM]. The max response in [13] was -8.22%.
Regarding `CN=C=O`, the Potency entry in [1], in [2], in assay [3], in [4], in assay [5] and in assay [7] was “inactive” in each case. Besides, the Potency result in assay [8], in [19], in assay [9], in assay [10], in [11] and in assay [12] was “inactive” each time. Moreover, the Potency result in [14], in assay [15], in assay [16], in assay [20], in assay [17] and in assay [18] was “inactive” throughout. The activity change, positive = activation in assay [6] is 0.484%. In addition, the max response in assay [13] is 8.4%.
On to `C=CC(=C)C`, for which the Potency entry in assay [1], in assay [2], in assay [3], in assay [4], in assay [7] and in [8] was “inactive” each time. The Potency entry in [19], in [9], in assay [10], in [11], in assay [12] and in [14] was “inactive” in each case. The Potency entry in assay [15], in [16], in [20], in assay [17] and in [18] was “inactive” throughout. The max response in [13] was 8.63%.
For the compound `CCOC(=O)CCN(SN(C)C(=O)Oc1cccc2c1OC(C)(C)C2)C(C)C`, the Potency result in assay [1], in [2], in assay [3], in [4], in assay [7] and in assay [8] was “inactive” throughout. In addition, the Potency entry in assay [19], in assay [9], in assay [10], in assay [11], in assay [12] and in assay [14] was “inactive” each time. For the same compound, the Potency entry in [15], in assay [16], in assay [20] and in assay [17] was “inactive” each time. Besides, the Potency in [5] was 61.1 µM (active). Moreover, the activity change, positive = activation in [6] is -43.3%. Besides, in assay [13], the max response is -6%.
Turning to `CC(C)(C)c1ccc(OP(=O)(Oc2ccccc2)Oc2ccccc2)cc1`, the Potency result in [1], in assay [2], in assay [3], in assay [4], in assay [7] and in assay [9] was “inactive” in each case. For the same compound, the Potency result in [10], in [12], in assay [15], in [16], in assay [17] and in assay [18] was “inactive” throughout. Besides, the activity change, positive = activation in [6] is -31.3%.
As to `ClC1=C(Cl)[C@]2(Cl)[C@@H]3[C@H]4C[C@H]([C@@H]5O[C@H]45)[C@@H]3[C@@]1(Cl)C2(Cl)Cl`, the Potency result in assay [1], in assay [2], in [3], in [4], in assay [7] and in assay [8] was “inactive” throughout. For the same compound, the Potency entry in assay [19], in assay [9], in [10], in assay [11], in assay [12] and in assay [14] was “inactive” each time. Besides, the Potency entry in assay [15], in [20], in assay [17] and in assay [18] was “inactive” in each case. Further, the activity change, positive = activation in assay [6] is -25%. For the same compound, the max response in assay [13] was 3.07%.
